ST2 inh: inhibitors of human ST2 (IL1RL1) binding to IL-33, primary screen, biochemical, AlphaLISA | Interleukin-1 receptor-like 1 (Homo sapiens), Q01638 | AlphaLISA ST2-Fc/biotin-IL-33 interaction, 1 h | inhibition, % for hits at 17 µM | hit rate 2.3% among 78,000; in the data active means inhibition above about 30%
Starred values were filed as active, the others as inactive; i = inactive. This excerpt belongs to a sample that is enriched for hits.

SMILES	ST2 inh
CCOc1ccccc1/C=C(\C#N)c1nc(-c2ccc([N+](=O)[O-])cc2)cs1	i
Nc1cc(C(=O)O)ccc1NC1CCCCC1	31%*
Cc1ccc(C)c(OCC(=O)Nc2nc3ccccc3s2)c1	i
NC1=C(N2CCCCC2)C(=O)c2ccccc2C1=O	71%*
CCO/C=C1\c2cc([N+](=O)[O-])ccc2-c2c1cc([N+](=O)[O-])cc2[N+](=O)[O-]	54%*
O=C(Nc1c(C(=O)Nc2ccccc2F)oc2ccccc12)c1ccccc1F	i
O=C1NC(=Nc2cccc(Br)c2)SC1(CO)CO	i
O=C(CN1C(=O)/C(=C\c2cccc(Cl)c2)Sc2ccccc21)NCc1cccnc1	i
Cc1ccc(NC(=O)c2cc3ccccc3o2)c([N+](=O)[O-])c1	i
O=C(Nc1nc2ccc(F)cc2s1)c1ccc(S(=O)(=O)N2CCc3ccccc3C2)cc1	i
COc1ccc(NC(=O)c2cccnc2)cc1Cl	i
Cn1c(NCc2cc(Br)ccc2O)nc2ccccc21	i
CC(=O)Nc1ccc(C(=O)CC#N)cc1	i
CCOc1ccc(N2CC(NC(=O)Cc3cccs3)CC2=O)cc1 (stereo not drawn)	i
COC1=NC2Nc3ccccc3N(C)C2C1c1ccc([N+](=O)[O-])cc1 (stereo not drawn)	i
COc1cc(OC)cc(C(=O)N2CCN=C2SC)c1	i
O=C(Cn1cnc2ccccc2c1=O)N(c1ccccc1)c1ccccc1	i
COC(=O)C1=CC(O)C(O)C(O)C1 (stereo not drawn)	i
CCSc1nc(CC(=O)NCc2sc(C)nc2CC)cs1	31%*
CN(C)Cc1c(O)ccc2c(=O)c(-c3ccccc3)coc12	i
Cc1cc([N+](=O)[O-])nn1CCCC(=O)Nc1ccc([N+](=O)[O-])cc1Cl	i
COc1cc(N/C=C(\C#N)c2nc(-c3cc4ccccc4oc3=O)cs2)c(OC)cc1Cl	i
CCc1c(C)sc(NC(=O)CCCn2nc([N+](=O)[O-])c(Cl)c2C)c1C#N	i
O=C(Nc1ccc(Br)cc1)c1cccc(S(=O)(=O)N2CCOCC2)c1	i
Cc1cccc(C(C)C)c1NS(=O)(=O)c1cccc2cccnc12	i
SMILES	ST2 inh
Cc1ccc2[nH]cc(-c3ccc(C(=O)N(C)C)o3)c2c1	i
O=C(CSc1nc2ccccc2s1)c1ccccc1[N+](=O)[O-]	33%*
O=C1c2ccccc2C(=O)C1c1ccc(-c2ccccc2)cc1	i
O=C(CCS(=O)(=O)c1cc(Br)cc2c1N(C(=O)C1CC1)CC2)N1CCCC1	i
CC(=O)NC(C(N)=O)C(SCc1ccccc1)c1c[nH]c2ccccc12 (stereo not drawn)	i
CC1=NN(c2cccc(Cl)c2)C(=O)/C1=C\c1ccco1	44%*
Cc1nc2c(c(=O)[nH]1)CCN(C(=O)c1cc(-n3cccn3)ccc1Cl)C2	i
COc1ccccc1NC(=O)Nc1cccc2cccnc12	i
CCOC(=O)Oc1ccc2c(=O)c(Oc3ccc(OC)cc3)coc2c1	i
CCOC(=O)CCCN(Cc1ccc(F)cc1)S(=O)(=O)c1c(C)cc(C)cc1C	i
COc1ccc(-c2nn(-c3ccccc3C)cc2CNCCN2CCOC2=O)cc1F	i
NC(=O)c1cnc2n1CCN(C(=O)CCc1nc3ccccc3s1)C2	i
COc1ccc(CCCN2C(=O)O[C@@H]3CN(c4ccnc(SC)n4)C[C@@H]32)cc1	i
Cc1ccc(NC(=O)c2ccccc2C)c([N+](=O)[O-])c1	i
N#CC(C#N)=C1C(Cl)=C(N2CCCCC2)c2ccccc21	82%*
CCc1nc(C)c(C(=O)NC(C)CCc2ccco2)o1 (stereo not drawn)	i
COc1cc([N+](=O)[O-])ccc1N	i
CC(=O)n1cc(/C=C2/N=C(c3ccccc3)OC2=O)c2ccccc21	61%*
CCCCOC(=O)Nc1ccc(OC)cc1[N+](=O)[O-]	47%*
CC(=O)c1ccc2c(c1)c1ccccc1n2C	i
Fc1ccc(-c2nc3cnccn3c2NC2CCCCC2)cc1	i
O=[N+]([O-])c1cccc(Nc2ccccc2)c1	33%*
CN1C[C@@H](NC(=O)c2ccc(-c3ccccc3)cc2)C[C@H]1c1nc(-c2ccc(Cl)cc2)no1	i
O=C(Cc1ccc(F)cc1)NC1CC(=O)N(c2cccc(F)c2)C1 (stereo not drawn)	i
O=C(c1cccc(Oc2ccccc2)c1)N1CCCC(O)(CO)CC1 (stereo not drawn)	i
O=C(OCCN1C(=O)c2ccccc2C1=O)c1cc2ccccc2oc1=O	i

Source: PubChem
